In PubChem BioAssay AID1159524 (National Center for Advancing Translational Sciences (NCATS), 2015):
Out of some 410,000 compounds screened, about 5,100 (1.2%) were called active. A call without a number means that no potency is given here. Roughly 8% stayed inconclusive and do not appear here. The full list was thinned out, with actives kept by preference. A number with no mark means an inactive call. Calls come from the whole dose curve; tested in HEK293T cells.

Assay: High Throughput Screening for Foot and Mouth Disease Virus Antivirals; note: read-out not given here; nearly all actives have a fitted effect of over 45% in size
Details: FMDV antiviral cell-based qHTS; series mostly up to 57.9 µM
Potency is the fitted concentration of half-maximal effect.

Row | Compound | Potency | activity change, negative = inhibition
1 | Cc1nn(Cc2ccc(F)cc2)c(C)c1NC(=O)c1noc2c1CCc1ccccc1-2 | 31.6 µM (active) | 
2 | COc1ccc(NC(=O)C(=O)NCc2ccco2)cc1 | inactive | 
3 | Cc1cccc(CNc2cc(-c3ccccc3Cl)ncn2)c1 | inactive | 
4 | CCc1ccc(NC(=O)c2cnc3c(-c4ccccc4)c(C)nn3c2C)cc1 | inactive | 
5 | CNC(=O)N1c2ccccc2C=Cc2ccccc21 | inactive | 
6 | O=C1CCN(Cc2ccc(-c3ccccc3)cc2)CCN1Cc1ccccn1 | inactive | 
7 | Cc1ccc(S(=O)(=O)NCCC(=O)Nc2cccc(S(N)(=O)=O)c2)cc1C | inactive | 
8 | N#Cc1nc(-c2ccc(OCc3ccccc3)cc2)oc1NCCCN1CCOCC1 | 39.8 µM (active) | 
9 | COc1cc(C(=O)Nc2cc(C(F)(F)F)ccc2N2CCOCC2)ccc1O | inactive | 
10 | COc1ccccc1N1CCN(CCCNC(=O)c2cnn(-c3ccccc3Cl)c2C2CCN(C(=O)OC(C)(C)C)CC2)CC1 | inactive | 
11 | CCN(C(=O)Nc1cccc2ccccc12)c1ccccc1 | inactive | 
12 | O=C(COc1ccc(S(=O)(=O)N2CCCC2)cc1[N+](=O)[O-])N1CCCCC1 | inactive | 
13 | O=C(Nc1ccccc1Cl)N1CCC(CN2CCCCC2)CC1 | inactive | 
14 | C[C@@H]1CN(Cc2ccc3c(c2)CN(Cc2ccc(Oc4ncccn4)cc2)CCO3)C[C@H](C)O1 | inactive | 
15 | COCCn1c(=O)c(CCc2ccccc2)nc2cncnc21 | inactive | 
16 | CC(C)CCN1C(=O)c2ccc(C(=O)Nc3cccc(S(N)(=O)=O)c3)cc2C1=O | 28.2 µM (active) | 
17 | CC(=O)c1ccc(NC(=O)c2nc3nc(C)cc(C(F)F)n3n2)cc1 | inactive | 
18 | Cc1ccnc(NS(=O)(=O)c2ccc(NC(=O)c3ccc(S(=O)(=O)N4CCOCC4)cc3)cc2)n1 | inactive | 
19 | CC(C)(O)CCC(O)[C@@](C)(O)C1CC[C@]2(O)C3=CC(=O)C4CC(O)C(O)C[C@]4(C)C3CC[C@]12C (stereo partly specified) | inactive | 
20 | COc1cccc(-c2ccc(SCC(=O)N3CCN(c4ccccc4)CC3)nn2)c1 | 12.6 µM (active) | 
21 | COc1ccc2[nH]cc(CCNc3ncnc4ccc(-c5ccccc5CN(C)C)cc34)c2c1 | inactive | 
22 | CC(=O)N1CCN(Cc2cc(=O)oc3cc(C)ccc23)CC1 | inactive | 
23 | O=C(c1ccc(F)cc1)C1CCN(CCCCc2ccccc2)CC1 | inactive | 
24 | CCCS(=O)(=O)NCc1c(C)ncc2c1CCN(C(=O)c1ccc(F)c(F)c1)C2 | inactive | 

Row | Compound | Potency | activity change, negative = inhibition
25 | CCOC(=O)N1CCN(C(=O)C2CCCN(c3ncnc4c3sc3cccc(F)c34)C2)CC1 (stereo unspecified) | inactive | 
26 | Cc1ccc2c(c1)c1c(c(=O)n(-c3ccccc3)c(=O)n1CC(=O)c1ccc(Cl)cc1)n2C | inactive | 
27 | C=CCOc1ccc(/C=C2\SC(=S)N(CCC(=O)O)C2=O)cc1 | 1 µM (active) | 
28 | CC(O)[C@@H](N)C(=O)O (stereo partly specified) | inactive | 
29 | CCn1c(CSc2nc(C)cc(C)n2)nnc1SCC(N)=O | inactive | 
30 | COc1cn(CC(=O)Nc2cccc(C)c2C)c(CN2CCCCC2)cc1=O | inactive | 
31 | CC(C)NC(=O)N1CCCC2(CCN(C(=O)c3cccn3C)CC2)C1 | inactive | 
32 | CCNCCCNCCCNCCCNCC | inactive | 
33 | O=c1oc2ccccc2cc1-c1cn(-c2ccccc2)c(=S)[nH]1 | 12.6 µM (active) | 
34 | COc1ccc(CNC(=O)/C(C#N)=C/c2cccc(OC)c2OC)cc1 | 22.4 µM (active) | 
35 | CCOCCn1ccc2c(OCC(=O)NCc3ccc(C)cc3)cccc2c1=O | inactive | 
36 | Nc1ccc([N+](=O)[O-])cc1 | inactive | 
37 | COc1ccccc1-c1nc(NCc2cccs2)c2ccccc2n1 | inactive | 
38 | CC(=O)c1c(C)[nH]c(C(=O)OCC(=O)Nc2sc3c(c2C#N)CCCC3)c1C | 17.8 µM (active) | 
39 | COc1ccc(N2CCN(C(=O)CSc3nnc4ncccn34)CC2)cc1 | inactive | 
40 | C/C=C1\C2C=C(C)CC1(N)c1ccc(=O)[nH]c1C2 (stereo unspecified) |  | 6.47% [at 97.4 µM]
41 | Cc1cc(-c2ccnc(-n3ncc(C(=O)NC(C)(C)CO)c3C3CC3)n2)c(C)s1 | inactive | 
42 | COc1ccccc1-c1ccc(C(=O)N(C)C(C)c2ccon2)c(N2CCN(c3ccccc3F)CC2)n1 (stereo unspecified) | inactive | 
43 | O=S(=O)(NCC(c1ccccc1)N1CCc2ccccc21)c1ccccc1 (stereo unspecified) | inactive | 
44 | Cc1csc(OCC(=O)Nc2ccc(C)c(C)c2)n1 | inactive | 
45 | Cc1nc2cnc(N3CCNCC3)nc2n(CCc2ccccc2)c1=O | inactive | 
46 | CCCCNC(=O)c1ccc2c(c1)NC(=O)C(C(C)C)N2 (stereo unspecified) | inactive | 
47 | CCCCC/C=C\C/C=C\C/C=C\C=C\[C@H](CCCC(=O)O)OO |  | -15.4% [at 0.463 µM]
48 | Cc1ccc2c(C)nc(N3CCCC(C(=O)NC(C)(C)CO)C3)nc2c1 (stereo unspecified) | inactive | 

Row | Compound | Potency | activity change, negative = inhibition
49 | CC(C)(C)c1ccc(OC(=O)N2CCCCC2)cc1 | inactive | 
50 | COc1ccccc1C(=O)Nc1c(C(=O)N(C)Cc2ccccc2)sc2nc(C)c(Cl)c(C)c12 | inactive | 
51 | C1CC[C@H]([C@@]23C[C@H](C[C@H]4CCCN[C@H]42)[C@@H]2CCCCN2C3)NC1 | inactive | 
52 | O=C(c1csnn1)N1CCC2(CCN(Cc3nccs3)CC2)CC1 | inactive | 
53 | Cc1ccc(C)c(OCC(=O)Nc2sc3c(c2C#N)CCCC3)c1C | inactive | 
54 | O=C1/C(=C\c2cccnc2)CN(Cc2ccccc2)C/C1=C\c1cccnc1 | 6.31 µM (active) | 
55 | Cc1nn(CC(=O)NCC2CCCO2)c(=O)c2cc3ccccc3n12 (stereo unspecified) | inactive | 
56 | CSCCC(NS(=O)(=O)c1ccc(C)cc1)C(=O)NCCc1c[nH]c2ccccc12 (stereo unspecified) | inactive | 
57 | Cc1ccc(CSc2nc3ccsc3c(=O)n2CCC(C)C)cc1 | inactive | 
58 | O=c1ccn([C@@H]2O[C@H](COP(=O)(O)OP(=O)(O)OP(=O)(O)O)[C@@H](O)[C@H]2O)c(=O)[nH]1 | inactive | 
59 | CCc1ccc(NC(=O)CN2C(=O)C(c3ccccc3)=NC23CCCCCC3)cc1 | inactive | 
60 | O=C(NC1(C(F)(F)F)N=C(c2ccccc2)N(C2CCCCC2)C1=O)c1ccccc1F (stereo unspecified) | inactive | 
61 | N[C@@H](C(=O)O)c1ccc(P(=O)(O)O)cc1 | inactive | 
62 | Cc1[nH]c2ccccc2c1/C=C(/C#N)C(=O)NC(C)C | inactive | 
63 | Cc1cc(C(=O)COc2ccccc2[N+](=O)[O-])c(C)n1-c1cccc(S(=O)(=O)N2CCOCC2)c1 | 12.6 µM (active) | 
64 | COc1ccc(CN2C(=O)C(NC(=O)c3cccc(C)c3)(C(F)(F)F)N=C2c2ccccc2)cc1 (stereo unspecified) | inactive | 
65 | COCC(C)NS(=O)(=O)c1ccc(N2CCCCS2(=O)=O)cc1 (stereo unspecified) | inactive | 
66 | C[N+](C)(C)CCCCCNCC12CC3CC(CC(C3)C1)C2 | inactive | 
67 | Cn1cccc1C(=O)N1CCC[C@@]2(CCN(Cc3nccs3)C2)C1 | inactive | 
68 | Cc1ccn2c(c1)nc(=O)c1cc(S(=O)(=O)N3CCC(C)CC3)ccc12 | 11.2 µM (active) | 
69 | COCCn1c(CN2CCC(Cc3ccccc3)CC2)nc2c1c(=O)n(C)c(=O)n2C | 15.8 µM (active) | 
70 | Cc1cc(S(=O)(=O)N2CCOCC2)ccc1OCC(=O)N1CCOCC1 | inactive | 
71 | CC(=O)Nc1ccc(-c2csc(NC(=O)Nc3ccccc3)n2)cc1 | 15.8 µM (active) | 
72 | COc1ccc(N)cc1NC(=O)CN1CCOCC1 | inactive | 

Row | Compound | Potency | activity change, negative = inhibition
73 | CCCCN1CC(c2nc3ccccc3n2CCCCOc2ccc(C)cc2C)CC1=O (stereo unspecified) | 39.8 µM (active) | 
74 | CCCCNS(=O)(=O)CCNCc1ccccc1OC | inactive | 
75 | Cc1onc(-c2c(F)cccc2Cl)c1C(=O)Nc1cccc(S(=O)(=O)N2CCCCC2)c1 | inactive | 
76 | CC(CCC(=O)O)C1CCC2C3C(O)C[C@@H]4CC(O)CC[C@@]4(C)C3CC[C@@]12C (stereo partly specified) | inactive | 
77 | O=C(CCCC(=O)N1CCN(c2cccc(Cl)c2)CC1)c1ccccc1 | inactive | 
78 | COc1ccc(OC)c(-c2csc(-c3c(N)c(C(=O)c4ccccc4)n4ccccc34)n2)c1 | inactive | 
79 | COCC(=O)N1CCC2(CCCN(c3ccccc3)C2)CC1 | inactive | 
80 | COc1ccc(CNC(=O)c2cc3cccc(OC)c3oc2=O)cc1 | inactive | 
81 | FC(F)(F)c1ccccc1-c1cc(NCc2ccccc2)ncn1 | inactive | 
82 | CCn1c(=O)c2ccccc2n(CC(=O)N2CCCc3ccccc32)c1=O | inactive | 
83 | Cc1ccc(C(=O)NNC(=O)OC(C)(C)C)c(Cl)c1 | inactive | 
84 | CC(C)c1cc(C(=O)N2CCOc3ccc(CN4CCC(Oc5cccnc5)CC4)cc3C2)n[nH]1 | inactive | 
85 | OC(CN=c1sc2ccccc2n1CC(O)COc1ccccc1)COc1ccccc1 (stereo unspecified) | 20 µM (active) | 
86 | Fc1ccc2[nH]c3c(N4CCSCC4)ncnc3c2c1 | 3.16 µM (active) | 
87 | CC(C)C(=O)NC(C)c1nnc2n1CCN(Cc1cccc3ncccc13)CC2 (stereo unspecified) | inactive | 
88 | COc1ccc(CCNC(=O)c2c3c(nc4ccccc24)C(=O)N(C2CCCCC2)C3)cc1OC | inactive | 
89 | COc1ccc(C2=Nn3c(nnc3-c3ccccc3OC)SC2)cc1OC1CCCC1 | 14.1 µM (active) | 
90 | CO[C@H]1[C@H](NC(=O)C(C)C)c2ccccc2C12CCN(Cc1cnc(N(C)C)s1)CC2 | inactive | 
91 | Cc1ccc(C)c(N2CCN(C(=O)Cn3nc(C)c4sc5ccccc5c4c3=O)CC2)c1 | inactive | 
92 | O=C(Cc1ccc(Cl)cc1)NCC(c1cccs1)S(=O)(=O)c1ccc(Cl)cc1 (stereo unspecified) | inactive | 
93 | CCCCN(CC)CCCNC(=O)CS(=O)(=O)Cc1nc(-c2cccc(OC)c2)oc1C | inactive | 
94 | Cc1ccc(C)c(N2CCN(C(=O)CCCCCn3c(=S)[nH]c4ccc(N5CCOCC5)cc4c3=O)CC2)c1 | 3.16 µM (active) | 
95 | CN(C)C1=NC[C@H](Cc2ccccc2)N1CCc1ccc(F)cc1 | inactive | 
96 | O=c1c(NCc2cccs2)nccn1-c1ccccc1 | inactive | 
